Publication PMC7862700, “An all-to-all approach to the identification of sequence-specific readers for epigenetic DNA modifications on cytosine”

Tests used:
Experiment in all cases: DAPPL (digital affinity profiling via proximity ligation, sequencing); 10 mM Tris-HCl pH 7.5, 50 mM NaCl, 1 mM DTT, 4% glycerol, room temperature, 30 min; GST-TFs on glutathione beads, 16-mer random dsDNA library, 0.1% formaldehyde crosslink after washing; high values mean tight binding
Conditions in all cases: protein: recombinant; tags: N-terminal GST; dsDNA, one strand shown
FLI1 = target: T1, FLI1 (Homo sapiens, UniProt Q01543 1-452)
T1 sequence: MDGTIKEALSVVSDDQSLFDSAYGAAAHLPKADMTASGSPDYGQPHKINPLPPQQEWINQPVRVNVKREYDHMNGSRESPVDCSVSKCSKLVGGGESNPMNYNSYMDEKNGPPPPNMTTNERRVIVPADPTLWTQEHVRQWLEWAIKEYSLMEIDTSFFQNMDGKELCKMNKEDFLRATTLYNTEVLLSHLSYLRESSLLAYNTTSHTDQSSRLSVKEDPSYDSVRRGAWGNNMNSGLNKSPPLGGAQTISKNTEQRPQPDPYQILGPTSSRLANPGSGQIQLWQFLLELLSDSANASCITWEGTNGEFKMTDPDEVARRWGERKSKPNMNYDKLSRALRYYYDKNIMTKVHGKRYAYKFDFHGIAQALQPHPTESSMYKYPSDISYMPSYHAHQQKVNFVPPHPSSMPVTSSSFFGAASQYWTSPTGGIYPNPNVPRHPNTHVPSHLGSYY
Method in brief: (§1)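 Pools were built from human transcription factors expressed in yeast as GST fusions, captured on glutathione beads and DNA-barcoded, along with a tag-only sample. Incubation with 200 nmole of a 16-mer random double-stranded DNA library lasted 30 min at room temperature in Tris/NaCl/DTT/glycerol buffer, and was followed by washing, 0.1% formaldehyde crosslinking, proximity ligation, PCR amplification and Illumina NextSeq500 sequencing. Binding signal is the quotient of each hexamer's read frequency for a factor and its frequency for the tag-only sample.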

ELK1 = target: T2, ELK1 (Homo sapiens, UniProt P19419 1-428)
T2 sequence: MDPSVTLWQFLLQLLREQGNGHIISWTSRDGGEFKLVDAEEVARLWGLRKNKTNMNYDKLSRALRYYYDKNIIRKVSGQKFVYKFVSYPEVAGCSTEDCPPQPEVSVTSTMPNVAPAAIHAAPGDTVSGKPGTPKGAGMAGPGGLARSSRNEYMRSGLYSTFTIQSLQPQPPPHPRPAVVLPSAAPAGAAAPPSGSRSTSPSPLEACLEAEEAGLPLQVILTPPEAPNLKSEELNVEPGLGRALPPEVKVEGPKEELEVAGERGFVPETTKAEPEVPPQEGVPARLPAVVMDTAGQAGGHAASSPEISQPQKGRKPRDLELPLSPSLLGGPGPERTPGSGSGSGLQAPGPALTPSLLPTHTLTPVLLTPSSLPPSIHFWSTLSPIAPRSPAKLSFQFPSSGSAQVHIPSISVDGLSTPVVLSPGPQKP
Method in brief: as §1

GABPA = target: T3, GABPA (Homo sapiens, UniProt Q06546 1-454)
T3 sequence: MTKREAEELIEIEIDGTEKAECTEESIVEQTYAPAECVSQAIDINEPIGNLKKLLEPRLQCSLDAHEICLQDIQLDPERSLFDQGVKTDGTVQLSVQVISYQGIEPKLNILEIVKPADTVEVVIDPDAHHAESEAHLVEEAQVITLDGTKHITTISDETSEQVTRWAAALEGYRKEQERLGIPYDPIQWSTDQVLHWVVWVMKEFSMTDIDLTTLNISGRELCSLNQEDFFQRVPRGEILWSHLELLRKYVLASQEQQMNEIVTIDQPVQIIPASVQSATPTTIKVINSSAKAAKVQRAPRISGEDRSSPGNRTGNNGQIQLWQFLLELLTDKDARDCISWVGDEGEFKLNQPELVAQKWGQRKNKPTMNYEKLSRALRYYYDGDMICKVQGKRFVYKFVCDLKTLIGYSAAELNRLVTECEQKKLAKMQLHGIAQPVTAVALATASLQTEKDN
Method in brief: as §1

ERG = target: T4, ERG (Homo sapiens, UniProt P11308 1-479)
T4 sequence: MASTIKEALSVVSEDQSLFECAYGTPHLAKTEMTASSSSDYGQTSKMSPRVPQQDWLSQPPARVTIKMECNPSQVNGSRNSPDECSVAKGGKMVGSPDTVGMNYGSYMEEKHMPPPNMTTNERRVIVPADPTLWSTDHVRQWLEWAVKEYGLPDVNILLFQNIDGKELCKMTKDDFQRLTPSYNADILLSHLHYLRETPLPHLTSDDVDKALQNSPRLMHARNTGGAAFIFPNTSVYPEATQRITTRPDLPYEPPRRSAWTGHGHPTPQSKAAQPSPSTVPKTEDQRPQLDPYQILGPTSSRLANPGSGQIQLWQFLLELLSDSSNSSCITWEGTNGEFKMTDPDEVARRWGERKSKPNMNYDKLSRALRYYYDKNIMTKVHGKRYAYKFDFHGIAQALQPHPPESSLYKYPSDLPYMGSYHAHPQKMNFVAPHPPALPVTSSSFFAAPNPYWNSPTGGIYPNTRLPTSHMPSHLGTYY
Method in brief: as §1

ELF1 = ELF1 (Homo sapiens, UniProt P32519 1-619)
ELF1, sequence (P32519 whole entry): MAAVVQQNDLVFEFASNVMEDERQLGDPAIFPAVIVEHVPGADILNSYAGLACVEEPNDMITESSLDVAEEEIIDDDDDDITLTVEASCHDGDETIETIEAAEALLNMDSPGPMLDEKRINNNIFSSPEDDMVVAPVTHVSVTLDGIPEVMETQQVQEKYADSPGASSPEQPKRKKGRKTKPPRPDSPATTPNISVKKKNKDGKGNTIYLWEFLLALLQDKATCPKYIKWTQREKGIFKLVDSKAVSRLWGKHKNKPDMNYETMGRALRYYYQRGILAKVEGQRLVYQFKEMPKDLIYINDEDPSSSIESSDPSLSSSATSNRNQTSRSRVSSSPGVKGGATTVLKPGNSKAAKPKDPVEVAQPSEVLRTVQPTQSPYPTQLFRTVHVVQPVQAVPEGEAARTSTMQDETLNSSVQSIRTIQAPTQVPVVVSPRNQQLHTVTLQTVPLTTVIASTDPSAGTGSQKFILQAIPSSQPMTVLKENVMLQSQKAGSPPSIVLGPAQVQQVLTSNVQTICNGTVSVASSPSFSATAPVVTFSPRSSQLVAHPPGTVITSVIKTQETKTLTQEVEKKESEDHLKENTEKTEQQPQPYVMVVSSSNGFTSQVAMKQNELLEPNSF
Method in brief: as §1

EHF = target: T5, EHF (Homo sapiens, UniProt Q9NZC4 1-300)
T5 sequence: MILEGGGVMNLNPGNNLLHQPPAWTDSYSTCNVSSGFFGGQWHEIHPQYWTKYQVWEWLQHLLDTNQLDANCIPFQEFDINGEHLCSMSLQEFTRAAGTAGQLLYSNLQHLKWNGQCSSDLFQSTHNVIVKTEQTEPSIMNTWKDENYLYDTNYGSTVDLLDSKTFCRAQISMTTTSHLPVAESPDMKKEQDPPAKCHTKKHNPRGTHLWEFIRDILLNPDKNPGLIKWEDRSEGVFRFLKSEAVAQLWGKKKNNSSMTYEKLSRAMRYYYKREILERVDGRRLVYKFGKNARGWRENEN
Method in brief: as §1

SPI1 = SPI1 (Homo sapiens, UniProt P17947 1-270)
Method in brief: as §1

SPIB = SPIB (Homo sapiens, UniProt Q01892 1-262)
SPIB, sequence (Q01892 whole entry): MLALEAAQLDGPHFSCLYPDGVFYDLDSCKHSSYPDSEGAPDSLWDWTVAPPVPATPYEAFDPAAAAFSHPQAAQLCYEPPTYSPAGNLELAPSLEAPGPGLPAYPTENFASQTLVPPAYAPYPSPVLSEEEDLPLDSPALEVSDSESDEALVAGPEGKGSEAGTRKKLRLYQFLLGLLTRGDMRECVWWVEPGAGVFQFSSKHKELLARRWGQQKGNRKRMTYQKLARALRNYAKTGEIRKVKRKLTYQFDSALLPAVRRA
Method in brief: as §1

FEV = target: T6, FEV (Homo sapiens, UniProt Q99581 1-238)
T6 sequence: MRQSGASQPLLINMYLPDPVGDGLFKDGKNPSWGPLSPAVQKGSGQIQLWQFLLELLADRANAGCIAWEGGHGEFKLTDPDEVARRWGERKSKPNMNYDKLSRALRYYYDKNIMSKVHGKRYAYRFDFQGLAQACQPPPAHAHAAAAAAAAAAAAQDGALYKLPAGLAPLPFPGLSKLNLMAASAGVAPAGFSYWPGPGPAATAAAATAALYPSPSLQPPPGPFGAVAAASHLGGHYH
Method in brief: as §1

ETV5 = ETV5 (Homo sapiens, UniProt P41161 1-510)
ETV5, sequence (P41161 whole entry): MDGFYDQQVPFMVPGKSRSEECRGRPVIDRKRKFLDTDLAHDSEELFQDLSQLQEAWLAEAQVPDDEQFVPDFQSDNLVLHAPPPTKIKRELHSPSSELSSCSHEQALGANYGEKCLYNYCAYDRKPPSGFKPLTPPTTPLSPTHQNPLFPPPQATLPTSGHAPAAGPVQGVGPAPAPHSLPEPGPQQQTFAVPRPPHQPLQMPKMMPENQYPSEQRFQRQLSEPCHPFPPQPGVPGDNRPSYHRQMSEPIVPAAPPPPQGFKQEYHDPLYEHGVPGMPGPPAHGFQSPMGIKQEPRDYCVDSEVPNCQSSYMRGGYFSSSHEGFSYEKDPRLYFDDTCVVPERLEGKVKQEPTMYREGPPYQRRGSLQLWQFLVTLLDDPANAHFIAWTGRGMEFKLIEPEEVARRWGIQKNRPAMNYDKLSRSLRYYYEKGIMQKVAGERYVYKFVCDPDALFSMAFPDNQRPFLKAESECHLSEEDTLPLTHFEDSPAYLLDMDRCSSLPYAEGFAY
Method in brief: as §1

ELF4 = ELF4 (Homo sapiens, UniProt Q99607 1-663)
ELF4, sequence (Q99607 whole entry): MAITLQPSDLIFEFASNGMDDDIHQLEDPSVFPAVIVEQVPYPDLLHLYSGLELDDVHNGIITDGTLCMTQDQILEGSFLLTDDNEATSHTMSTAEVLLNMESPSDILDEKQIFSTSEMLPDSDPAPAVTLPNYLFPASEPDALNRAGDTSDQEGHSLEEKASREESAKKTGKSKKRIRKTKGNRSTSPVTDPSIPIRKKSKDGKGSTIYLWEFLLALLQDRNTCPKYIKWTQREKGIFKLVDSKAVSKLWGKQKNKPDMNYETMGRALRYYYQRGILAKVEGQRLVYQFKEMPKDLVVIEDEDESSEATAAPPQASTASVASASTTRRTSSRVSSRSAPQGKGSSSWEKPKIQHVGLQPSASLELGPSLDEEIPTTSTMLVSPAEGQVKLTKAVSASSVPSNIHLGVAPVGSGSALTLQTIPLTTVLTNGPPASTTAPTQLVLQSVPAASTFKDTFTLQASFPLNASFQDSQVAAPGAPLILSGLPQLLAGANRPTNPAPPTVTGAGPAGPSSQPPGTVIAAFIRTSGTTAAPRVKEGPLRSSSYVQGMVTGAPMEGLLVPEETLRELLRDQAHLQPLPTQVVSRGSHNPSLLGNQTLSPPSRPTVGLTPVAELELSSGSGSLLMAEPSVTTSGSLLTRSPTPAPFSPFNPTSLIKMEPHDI
Method in brief: as §1

ELF3 = target: T7, ELF3 (Homo sapiens, UniProt P78545 1-371)
T7 sequence: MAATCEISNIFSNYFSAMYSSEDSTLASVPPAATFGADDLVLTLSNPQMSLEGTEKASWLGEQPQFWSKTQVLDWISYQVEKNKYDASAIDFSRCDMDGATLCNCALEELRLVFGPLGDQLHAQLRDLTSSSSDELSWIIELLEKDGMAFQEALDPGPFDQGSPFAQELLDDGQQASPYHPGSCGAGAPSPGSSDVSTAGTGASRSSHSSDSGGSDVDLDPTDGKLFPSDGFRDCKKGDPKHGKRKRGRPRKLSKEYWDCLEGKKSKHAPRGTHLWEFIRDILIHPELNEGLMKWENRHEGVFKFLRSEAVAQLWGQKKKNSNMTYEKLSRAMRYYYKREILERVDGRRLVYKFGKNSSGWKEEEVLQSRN
Method in brief: as §1

ETV1 = ETV1 (Homo sapiens, UniProt P50549 1-477)
ETV1, sequence (P50549 whole entry): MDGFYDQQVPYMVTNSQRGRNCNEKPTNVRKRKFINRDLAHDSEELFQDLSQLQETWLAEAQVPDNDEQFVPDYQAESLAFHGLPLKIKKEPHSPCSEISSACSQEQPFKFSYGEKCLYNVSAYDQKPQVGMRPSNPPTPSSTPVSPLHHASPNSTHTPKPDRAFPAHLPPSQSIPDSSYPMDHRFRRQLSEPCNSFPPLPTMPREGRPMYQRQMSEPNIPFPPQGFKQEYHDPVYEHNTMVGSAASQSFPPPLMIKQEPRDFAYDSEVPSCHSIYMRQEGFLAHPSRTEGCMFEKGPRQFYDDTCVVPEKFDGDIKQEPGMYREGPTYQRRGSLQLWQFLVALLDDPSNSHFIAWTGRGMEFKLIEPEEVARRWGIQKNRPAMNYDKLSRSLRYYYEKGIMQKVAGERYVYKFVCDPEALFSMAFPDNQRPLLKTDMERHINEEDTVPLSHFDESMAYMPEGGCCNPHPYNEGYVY
Method in brief: as §1

ERF = target: T8, ERF (Homo sapiens, UniProt P50548 1-548)
T8 sequence: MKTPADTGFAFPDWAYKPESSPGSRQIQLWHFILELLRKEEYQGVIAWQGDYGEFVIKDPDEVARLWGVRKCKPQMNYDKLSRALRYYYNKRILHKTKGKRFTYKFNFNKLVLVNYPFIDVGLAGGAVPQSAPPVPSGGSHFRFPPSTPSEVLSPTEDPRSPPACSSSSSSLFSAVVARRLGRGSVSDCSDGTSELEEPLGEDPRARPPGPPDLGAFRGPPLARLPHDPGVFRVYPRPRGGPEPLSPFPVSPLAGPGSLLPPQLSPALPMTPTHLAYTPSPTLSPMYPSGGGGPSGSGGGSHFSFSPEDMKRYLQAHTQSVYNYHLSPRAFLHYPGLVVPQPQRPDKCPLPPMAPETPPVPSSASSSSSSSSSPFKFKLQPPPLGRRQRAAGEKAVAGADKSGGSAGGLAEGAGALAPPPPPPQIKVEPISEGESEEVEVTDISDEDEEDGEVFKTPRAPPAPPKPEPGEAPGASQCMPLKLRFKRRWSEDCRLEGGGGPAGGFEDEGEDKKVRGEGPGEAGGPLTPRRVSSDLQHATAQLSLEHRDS
Method in brief: as §1

ETV3L = target: T9, ETV3L (Homo sapiens, UniProt Q6ZN32 1-361)
T9 sequence: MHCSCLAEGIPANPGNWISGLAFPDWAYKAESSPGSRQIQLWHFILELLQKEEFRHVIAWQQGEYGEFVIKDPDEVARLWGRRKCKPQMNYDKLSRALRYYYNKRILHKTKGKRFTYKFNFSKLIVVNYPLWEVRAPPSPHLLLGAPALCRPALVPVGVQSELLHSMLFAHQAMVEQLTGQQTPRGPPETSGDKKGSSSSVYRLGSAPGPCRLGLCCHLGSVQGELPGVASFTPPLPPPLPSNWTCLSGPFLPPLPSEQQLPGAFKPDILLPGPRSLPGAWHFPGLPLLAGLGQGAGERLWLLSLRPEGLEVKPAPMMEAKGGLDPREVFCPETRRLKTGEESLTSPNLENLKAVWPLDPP
Method in brief: as §1

ETS2 = target: T10, ETS2 (Homo sapiens, UniProt P15036 1-469)
T10 sequence: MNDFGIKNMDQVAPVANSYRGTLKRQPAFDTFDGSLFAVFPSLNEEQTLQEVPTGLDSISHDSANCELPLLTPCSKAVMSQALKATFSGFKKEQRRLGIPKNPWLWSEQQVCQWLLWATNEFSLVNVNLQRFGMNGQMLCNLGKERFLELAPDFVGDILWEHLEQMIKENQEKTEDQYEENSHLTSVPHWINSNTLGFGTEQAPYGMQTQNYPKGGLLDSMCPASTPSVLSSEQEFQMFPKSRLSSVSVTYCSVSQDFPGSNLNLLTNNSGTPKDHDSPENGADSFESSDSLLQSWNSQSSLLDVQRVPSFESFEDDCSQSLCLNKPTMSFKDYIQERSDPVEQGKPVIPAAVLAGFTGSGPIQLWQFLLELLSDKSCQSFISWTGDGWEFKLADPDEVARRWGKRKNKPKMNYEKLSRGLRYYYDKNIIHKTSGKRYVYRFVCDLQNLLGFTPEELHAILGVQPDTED
Method in brief: as §1

ETV7 = target: T11, ETV7 (Homo sapiens, UniProt Q9Y603 1-341)
T11 sequence: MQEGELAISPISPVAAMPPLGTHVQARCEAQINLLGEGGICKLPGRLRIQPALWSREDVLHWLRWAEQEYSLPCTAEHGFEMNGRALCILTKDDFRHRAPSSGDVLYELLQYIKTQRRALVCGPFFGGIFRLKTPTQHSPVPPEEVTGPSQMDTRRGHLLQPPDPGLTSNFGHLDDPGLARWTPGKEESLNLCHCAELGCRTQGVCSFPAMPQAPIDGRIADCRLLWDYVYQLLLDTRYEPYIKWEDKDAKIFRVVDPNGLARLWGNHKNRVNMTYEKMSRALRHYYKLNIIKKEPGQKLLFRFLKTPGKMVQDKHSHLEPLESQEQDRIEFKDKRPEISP
Method in brief: as §1

ETV3 = target: T12, ETV3 (Homo sapiens, UniProt P41162-2 1-143)
T12 sequence: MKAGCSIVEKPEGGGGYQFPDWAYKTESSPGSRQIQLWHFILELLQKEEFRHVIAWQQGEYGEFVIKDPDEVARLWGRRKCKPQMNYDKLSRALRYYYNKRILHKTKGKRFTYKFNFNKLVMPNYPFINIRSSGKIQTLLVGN
Method in brief: as §1

GCTGCG
binding signal (FLI1): 1.01 fold enrichment (6-mer frequency, TF over GST control) | binding signal (ELK1): 1.12 fold enrichment (6-mer frequency, TF over GST control) | binding signal (GABPA): 1.1 fold enrichment (6-mer frequency, TF over GST control) | binding signal (ERG): 1.09 fold enrichment (6-mer frequency, TF over GST control) | binding signal (ELF1): 1.13 fold enrichment (6-mer frequency, TF over GST control) | binding signal (EHF): 1.21 fold enrichment (6-mer frequency, TF over GST control) | binding signal (SPI1): 1.08 fold enrichment (6-mer frequency, TF over GST control) | binding signal (SPIB): 1.08 fold enrichment (6-mer frequency, TF over GST control) | binding signal (FEV): 1.1 fold enrichment (6-mer frequency, TF over GST control) | binding signal (ETV5): 1.12 fold enrichment (6-mer frequency, TF over GST control) | binding signal (ELF4): 1.1 fold enrichment (6-mer frequency, TF over GST control) | binding signal (ELF3): 1.03 fold enrichment (6-mer frequency, TF over GST control) | binding signal (ETV1): 1.16 fold enrichment (6-mer frequency, TF over GST control) | binding signal (ERF): 1.08 fold enrichment (6-mer frequency, TF over GST control) | binding signal (ETV3L): 1.13 fold enrichment (6-mer frequency, TF over GST control) | binding signal (ETS2): 1.14 fold enrichment (6-mer frequency, TF over GST control) | binding signal (ETV7): 1.19 fold enrichment (6-mer frequency, TF over GST control) | binding signal (ETV3): 1.07 fold enrichment (6-mer frequency, TF over GST control)
